# Results: PubChem BioAssay AID588579 (National Center for Advancing Translational Sciences (NCATS), 2011)
# Screen size: about 400,000 compounds; about 2,200 (0.55%) were called active. Not shown: some 1% with an inconclusive outcome. Only a selection was taken, and actives are over-represented in it overall. A number with no mark means an inactive call. Calls follow the shape of the dose curve; as a rule, active = well fitted inhibition curve with a large enough effect; inconclusive = small, poorly fitted or top-dose-only effect, or another doubt; inactive = no such curve, though single readings can be large or run the other way.
# Target: DNA polymerase kappa (Homo sapiens) (UniProt Q9UBT6)
# Assay: qHTS for Inhibitors of Polymerase Kappa
# Settings: purified Pol kappa, fluorescent DNA synthesis assay, 10 min; series mostly up to 107 µM; activity, negative = inhibition: at the top concentration
# Summary of the method: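 10 nM Pol kappa was preincubated with compounds for 15 min at room temperature. Reaction started with 50 nM (final) substrate. Fluorescence read kinetically at 0 and 10 min.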
# % is scaled to controls: 0 for no effect and ±100 for the full control effect; potency is read from the fitted curve at half-maximal effect.
# Sequence of DNA polymerase kappa (Homo sapiens) (Q9UBT6 whole entry, looked up): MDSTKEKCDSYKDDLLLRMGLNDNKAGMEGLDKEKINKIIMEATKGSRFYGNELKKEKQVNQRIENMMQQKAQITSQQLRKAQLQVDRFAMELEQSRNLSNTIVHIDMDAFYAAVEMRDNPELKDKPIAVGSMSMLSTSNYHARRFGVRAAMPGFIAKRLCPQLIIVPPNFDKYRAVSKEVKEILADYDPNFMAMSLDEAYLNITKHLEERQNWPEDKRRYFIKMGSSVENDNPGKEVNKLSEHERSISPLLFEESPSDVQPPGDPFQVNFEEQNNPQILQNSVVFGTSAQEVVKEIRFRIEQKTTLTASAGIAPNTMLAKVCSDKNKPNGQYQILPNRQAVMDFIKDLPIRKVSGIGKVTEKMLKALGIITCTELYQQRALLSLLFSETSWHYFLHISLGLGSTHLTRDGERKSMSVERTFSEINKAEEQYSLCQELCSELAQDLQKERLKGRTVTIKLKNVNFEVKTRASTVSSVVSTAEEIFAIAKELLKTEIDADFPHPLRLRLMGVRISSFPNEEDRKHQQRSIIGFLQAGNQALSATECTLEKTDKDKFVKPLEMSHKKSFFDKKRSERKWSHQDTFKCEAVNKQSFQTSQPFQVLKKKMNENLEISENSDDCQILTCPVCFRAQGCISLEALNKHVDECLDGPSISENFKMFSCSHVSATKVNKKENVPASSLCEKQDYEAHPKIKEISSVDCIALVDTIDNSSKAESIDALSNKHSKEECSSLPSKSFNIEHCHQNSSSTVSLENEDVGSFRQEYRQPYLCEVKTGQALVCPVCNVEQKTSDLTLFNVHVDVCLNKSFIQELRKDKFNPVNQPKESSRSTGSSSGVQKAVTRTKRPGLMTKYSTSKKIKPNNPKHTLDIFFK
Structure (SMILES),"activity, negative = inhibition",Potency
CN(C(=O)CSc1nnc(NC(=O)Nc2ccccc2)s1)c1ccccc1,-11.2% [at 60.1 µM],–
COc1cccc(NC(=O)COC(=O)c2ccc3ccccc3n2)c1,-11.1%,–
CC(C)(CNC(=O)c1ccc(Cl)c(S(=O)(=O)N2CCc3ccccc3C2)c1)N1CCOCC1,-1.47%,–
COc1cc2c(cc1OC)CC(=O)N(CCCN(C)C[C@H]1Cc3cc(OC)c(OC)cc31)CC2,3.96% [at 19.4 µM],–
NC(=O)C(=O)N/N=C/c1ccc([N+](=O)[O-])o1,1.45% [at 60.1 µM],–
Cc1c(S(=O)(=O)O)oc2c1C(=O)C(=O)c1c-2ccc2c1CCCC2(C)C,–,35.5 µM (active)
FC(F)(F)c1ccccc1-c1nc(-n2ccnc2)c2ccccc2n1,0.364% [at 60.1 µM],–
O=C(c1ccco1)N1CCC2(CC1)CCN(c1ncccn1)CC2,4.69% [at 60.1 µM],–
COc1ccc(Nc2cc(C(=O)NCCCN(C)c3ccccc3)c3ccccc3n2)c(OC)c1,-14.6% [at 60.1 µM],–
COc1ccccc1Nc1cc(C(=O)NCCCN(C)C2CCCCC2)c2ccccc2n1,7.65%,–
CCOc1ccc(NC(=O)c2ncoc2-c2ccco2)cc1,-6.29% [at 60.1 µM],–
COc1ccc(S(=O)(=O)N2CCN(CC(=O)N3CCOCC3)CC2)cc1OC,-0.432%,–
O=C(c1ccncc1)N1CCC2(CCN(Cc3cc(C(F)(F)F)cc(C(F)(F)F)c3)CC2)CC1,-13% [at 60.1 µM],–
CC1(C)C=Cc2c(ccc(C(=O)/C=C/c3ccccc3)c2O)O1,-9.34%,–
C=C1C=C(C)n2ncc(C(=O)Nc3ccccc3O)c2N1,-24.3%,–
COCCn1c(=O)c(-c2cc(F)cc(F)c2)nc2cnc(N3CCNCC3)nc21,1.68% [at 60.1 µM],–
S=c1[nH]c(=S)c2n[nH]nc2[nH]1,-1.5%,–
CC(=O)c1cccc(Nc2ccc3cc(S(=O)(=O)N4CCC(C)CC4)ccc3n2)c1,-6.41%,–
O=C(CN1CCN(S(=O)(=O)c2cc(Cl)ccc2Cl)CC1)c1ccc(O)c(O)c1,–,28.2 µM (active)
C=CCn1c(=S)[nH]c2scc(-c3ccco3)c2c1=O,–,22.4 µM (active)
CC(=O)Nc1ccc(NC(=O)C2CCCN2S(=O)(=O)c2cccc(C(F)(F)F)c2)cc1 (stereo not given),3.23%,–
O=C(c1ccc(CS(=O)(=O)c2ccccc2)o1)N1CCN(c2ccccc2)CC1,–,79.4 µM (active)
CCn1ccnc1C[C@@H]1COc2ccccc2O1,-7.82% [at 19.4 µM],–
CC(C)[C@H](CO)Nc1nc(Nc2cc(N)cc(Cl)c2)c2ncn(C(C)C)c2n1,-6.51% [at 19.4 µM],–
COc1ccc(C[C@H](N)C(=O)N[C@@H]2[C@H](O)[C@H](n3cnc4c(N(C)C)ncnc43)O[C@@H]2CO)cc1,-1.14% [at 12 µM],–

Structure (SMILES),"activity, negative = inhibition",Potency
CCc1ccccc1NS(=O)(=O)c1ccc2nc(-c3ccccc3)[nH]c2c1,-4.51%,–
O=C(c1csnn1)N1CCC[C@@]2(CCN(c3cccc(-c4ccccc4)c3)C2)C1,0.0963% [at 60.1 µM],–
CC(=O)OC1CCC2(O)CC1(C)CCC1C2CC1(C)C (stereo not given),–,inactive
CC(=O)OC1C([N+]2(C)CCCCC2)C[C@H]2C3CC[C@H]4C[C@H](OC(C)=O)C([N+]5(C)CCCCC5)CC4(C)C3CCC12C (stereo not given in full),-5.47% [at 19.4 µM],–
O=C(O)c1ccc(NS(=O)(=O)c2ccc3c(c2)C(=O)c2cc(S(=O)(=O)Nc4ccc(C(=O)O)cc4)ccc2-3)cc1,–,79.4 µM (active)
Cc1cccc(-c2nnc(SC(C)C(=O)Nc3ccccc3)n2C)c1 (stereo not given),-10.1%,–
COc1ccc(CNc2ncnc3ccc(-c4cccnc4)cc23)c(OC)c1,8.03% [at 60.1 µM],–
CN(C)[C@@H]1C(=O)C(C(N)=O)=C(O)[C@@]2(O)C(=O)C3=C(O)c4c(O)ccc(Cl)c4[C@@H](O)[C@H]3C[C@@H]12,–,89.1 µM (active)
O=[N+]([O-])c1cc(-c2nc(-c3ccccc3)no2)ccc1NCc1ccco1,-5.16%,–
O=C(Nc1nc(-c2ccco2)c(-c2ccco2)s1)c1ccco1,–,79.4 µM (active)
CS(=O)(=O)c1ccc2c(c1)SC1=NC(=O)/C(=C/c3ccco3)C(=N)N12,–,35.5 µM (active)
CCN(C(=O)COC(=O)/C=C/c1nc2ccccc2s1)C1CCS(=O)(=O)C1 (stereo not given),6.34%,–
CN(C)C(CNC(=O)CCCOc1ccccc1)c1ccco1 (stereo not given),-16.8%,–
COc1cc(/C=C/C(=O)OCC(=O)Nc2cccc(Oc3ccccc3)c2)ccc1O,-8.89%,–
COc1cccc2c1C(=O)c1c(O)c3c(c(O)c1C2=O)CC(O)(C(C)=NNC(=O)c1ccc(Cl)c(Cl)c1)CC3OC1CC(N)C(O)C(C)O1 (stereo not given),–,17.8 µM (active)
CC(=O)NC(=O)c1ccccc1O,-8.55% [at 19.4 µM],–
CC(=O)Oc1c2c(c3c(c1CC=C(C)C)O[C@@]14C(=CC5CC1C(C)(C)OC4(C/C=C(\C)C(=O)O)C5=O)C3=O)OC(C)(CCC=C(C)C)C=C2 (stereo not given in full),–,31.6 µM (active)
C[C@]12CC[C@@H]3C(=CCc4cc(O)ccc43)[C@@H]1CCC2=O,-6.88% [at 12 µM],–
Cc1nc2cnc(N3CCN(C)CC3)nc2n(CCC#N)c1=O,0.485% [at 60.1 µM],–
NNc1nnc(NN)c2ccccc12,2.28% [at 19.4 µM],–
C=C(C)C(=O)Nc1cccc(C2=NOC3(C2)C[C@H](C(N)=O)N(C(=O)C(c2ccccc2)c2ccccc2)C3)c1 (stereo not given in full),–,25.1 µM (active)
COc1ccc(OC)c([C@H](O)CNC(=O)CN)c1,-13.4% [at 19.4 µM],–
CCCCC/C=C\C/C=C\CCCCCCCCCC(=O)O,1.81% [at 19.4 µM],–
O=C(c1ccc(Br)o1)N1CCN(CCOc2ccccc2)CC1,-8.95%,–
OC(CBr)C[n+]1cccc2cc(Br)ccc21 (stereo not given),-4.74%,–

Structure (SMILES),"activity, negative = inhibition",Potency
Cc1cc(C)c2nc(-c3ccco3)cc(C(=O)O)c2c1,–,22.4 µM (active)
CCCC[C@H]1C(=O)N(c2ccccc2)N(c2ccc(O)cc2)C1=O,-4.08% [at 19.4 µM],–
CCOC(=O)C1CCN(C(c2ccc(F)cc2)c2sc3nc(-c4ccco4)nn3c2O)CC1 (stereo not given),-1.88% [at 60.1 µM],–
COc1ccc(Oc2ncc3nc(C)c(=O)n(-c4ccccc4)c3n2)cc1,-6.07% [at 60.1 µM],–
O=C1CCC[C@@H]2C[C@@]3(C[C@@H]4CCN1[C@H]24)Nc1ccccc1NC3=NCc1ccccc1,0%,–
OCCN1CCN(CC/C=C2\c3ccccc3Sc3ccc(C(F)(F)F)cc32)CC1,-8.78% [at 12 µM],–
COc1ccc2[nH]cc(CCNc3nc(-c4cccc(NS(C)(=O)=O)c4)nc4ccccc34)c2c1,-3.54% [at 60.1 µM],–
Cn1cccc1C(=O)N1CCC2(CC1)CN(c1cccc(-c3ccccc3)c1)C2,-7.92% [at 60.1 µM],–
Nc1nc2c(ncn2[C@@H]2O[C@H](COP(=O)(O)OP(=O)(O)OP(=O)(O)O)[C@@H](O)C2O)c(=O)[nH]1 (stereo not given in full),-4.75% [at 19.4 µM],–
CC(=O)CC(c1ccccc1)C1C(=O)Oc2ccccc2C1=O (stereo not given),–,inactive
CN(C)c1ccc(/C=C2\C=Cc3ccccc32)cc1Br,-15.2%,–
Cn1c(=O)c2ccccc2n(CC(=O)Nc2ccc3c(c2)OCCO3)c1=O,-1.46%,–
C(=Nc1ccc(/C=C/c2ccnc3ccccc23)cc1)Nc1ccc(/C=C/c2ccnc3ccccc23)cc1,-6.28%,–
CC(=O)Nc1ccc(S(=O)(=O)NC2(C(F)(F)F)C(=O)Nc3c2c(=O)[nH]c(=O)n3Cc2ccccc2)cc1 (stereo not given),-24.4%,–
COc1ccc(C2(C#N)CCC(C(=O)O)CC2)cc1OC1CCCC1 (stereo not given),1.33% [at 19.4 µM],–
CC(=O)Nc1ccc(S(=O)(=O)NC2(C(F)(F)F)C(=O)NC(C)=C2C#N)cc1 (stereo not given),–,79.4 µM (active)
CCOc1ccc(C(=O)N2CCN(CCc3ccccn3)CC2)cc1,-3.45%,–
O=C(CSc1nc2ccccc2c(=O)[nH]1)Nc1nc(-c2ccc(Br)cc2)cs1,–,20 µM (active)
COCCNc1ncnc2ccc(-c3cccnc3)cc12,6.7% [at 60.1 µM],–
Cc1noc2ncnc(NCc3ccccc3Cl)c12,6.87%,–
CCCCCCCC/C=C\CCCCCCCC(=O)OC[C@H](CO)OC(C)=O,0.528% [at 19.4 µM],–
Cc1c(CC(=O)N2CCN(C(=O)C3COc4ccccc4O3)CC2)c(=O)oc2c(O)c(O)ccc12 (stereo not given),–,7.08 µM (active)
O=C(Nc1ccc(Cl)cc1)c1cnn2c1NC(=C1CC1)C=C2C(F)F,-0.0234%,–
O=C(Nc1cc(Cl)ccc1N1CCOCC1)c1ccc(N2CCCC2=O)cc1,0.0706%,–
Oc1ccc(Cl)c2c1CCC2,2.83% [at 19.4 µM],–
